Rows were chosen to be rich in hits. Some 3.5% of all compounds tested hit in one or more screens of this group.
FBW7 activator = FBW7 E3 ligase activators, primary screen, biochemical, AlphaScreen, human; F-box/WD repeat-containing protein 7 (Homo sapiens), Q969H0; AlphaScreen FBW7–phospho-cyclin E peptide binding, activator screen; normalized activity (activation), % at 26.1 µM; hit rate 0.13% among 650,000; AID 1259310, 2017; in the data active means normalized activity above about 1.9%;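 further: purified mutant Fbw7 with reduced substrate affinity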
Target sequence (Q969H0 whole entry, looked up): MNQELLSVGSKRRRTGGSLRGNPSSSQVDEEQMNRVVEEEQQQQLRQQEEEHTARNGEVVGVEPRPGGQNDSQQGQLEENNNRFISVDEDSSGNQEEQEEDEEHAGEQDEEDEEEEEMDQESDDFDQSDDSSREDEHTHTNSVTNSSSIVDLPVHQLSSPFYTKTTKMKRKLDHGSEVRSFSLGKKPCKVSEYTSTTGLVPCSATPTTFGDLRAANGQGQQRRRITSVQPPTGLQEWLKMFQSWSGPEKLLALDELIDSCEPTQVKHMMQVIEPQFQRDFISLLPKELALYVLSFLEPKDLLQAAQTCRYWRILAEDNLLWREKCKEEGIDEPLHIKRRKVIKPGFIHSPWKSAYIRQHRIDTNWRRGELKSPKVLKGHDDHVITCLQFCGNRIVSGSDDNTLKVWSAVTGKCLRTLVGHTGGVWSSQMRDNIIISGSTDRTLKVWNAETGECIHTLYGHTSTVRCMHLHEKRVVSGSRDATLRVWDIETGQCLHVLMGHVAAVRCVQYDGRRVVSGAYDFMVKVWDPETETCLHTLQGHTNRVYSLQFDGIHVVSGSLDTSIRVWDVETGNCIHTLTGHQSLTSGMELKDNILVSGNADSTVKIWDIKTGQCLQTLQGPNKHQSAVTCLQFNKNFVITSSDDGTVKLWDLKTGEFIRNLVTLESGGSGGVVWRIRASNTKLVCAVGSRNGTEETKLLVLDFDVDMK
MITF primary = MITF inhibitors, primary screen, biochemical, AlphaScreen, human; AlphaScreen MITF homodimerization, bead proximity signal; Microphthalmia-associated transcription factor (Homo sapiens), O75030; inhibition, % at 2.6 µM; hit rate 0.91% among 650,000; in the data active means inhibition above about 50%;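 further: 0% = vehicle wells with protein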
TEAD-YAP inh = TEAD-YAP interaction inhibition, primary screen, TEAD-YAP interaction inhibitor project, luminescence, HEK-TIYL cells; TEAD-Gal4/YAP UAS-luciferase luminescence; inhibition, % at 9.12 µM; hit rate 1.4% among 640,000; in the data active means inhibition above about 32%;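 further: 0% = median of test compound wells and 100% = reference inhibitor wells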
GPR151 ag = activators of human GPR151, primary screen, cell-based, PathHunter beta-arrestin, luminescence; PathHunter beta-arrestin GPR151 cells; hit rate 1% among 650,000; activation, % at 11.2 µM; G-protein coupled receptor 151 (Homo sapiens), Q8TDV0; in the data active means activation above about 4.9%;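 further: 0% = median of compound wells and 100% = cells with positive control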
GPR151 confirm = GPR151 activators, triplicate retest, confirmation, cell-based, PathHunter beta-arrestin, luminescence. shares compounds with GPR151 ag. activation, % at 11.2 µM. GPR151 PathHunter beta-arrestin cells, 90 min; % of EA-reagent control over plate median. 6,700 tested, under 10 active;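 active means mean percent activation across replicates above the confirmation screen cutoff of 4.91%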
GPR119 counter = GPR119 activators in beta-arrestin cells, counter-screen for GPR151 activator project, cell-based, PathHunter beta-arrestin, luminescence, triplicate. hit rate 0.3% among 6,700. 90 min; 0 = compound-well median, 100 = enzyme-acceptor control. activation, % at 11.2 µM. shares compounds with GPR151 ag;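 active means mean percent activation in the counterscreen above 29.09%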;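 further: counterscreen on off-target GPR119 to flag nonselective hits from the GPR151 activator screen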
Numbers without * were called inactive; . = not tested or not shown.

SMILES	FBW7 activator	MITF primary	TEAD-YAP inh	GPR151 ag	GPR151 confirm	GPR119 counter
O=C(NCCc1ccccc1F)C1CC(=O)N(c2ccc(Br)cc2)C1 (stereo unspecified)	0	5	12	1	.	.
COC(=O)c1cccc(Nc2nc(C)cc(C)n2)c1	0	-5	-26	12*	0	-9
Cc1ccc(NC(=O)c2sc3nc(C)nc(N4CCN(c5ccccn5)CC4)c3c2C)c(Br)c1	0	-1	1	8.8*	-1	11
COc1ccc(C2Oc3c(OC)cccc3C3CC(c4ccco4)=NN32)cc1OC (stereo unspecified)	0	2	-65	7.6*	-1	-2
COc1cc(OC)cc(C(=O)Nc2c3c(nn2C(C)(C)C)CS(=O)C3)c1 (stereo unspecified)	0	6	11	2	.	.
COc1ccc(C(=O)N2CCN(Cc3cc(OC)c(O)c(OC)c3)CC2)cc1	0	26	5	-1	.	.
CCC(CC)C(=O)Nc1ccc([N+](=O)[O-])cc1	0	-3	3	1	.	.
CCc1cc(-c2n[nH]c(C)c2-c2nc(C)cs2)c(O)cc1OC	0	4	10	8.0*	0	7
CCCNC(=O)c1ccc(CN(c2ccccc2)S(C)(=O)=O)cc1	0	-12	-4	-3	.	.
O=C(CS(=O)(=O)c1ccccc1)NCc1ccc2c(c1)OCO2	0	8	-3	5.1*	1	14
S=C(NC1CCCCC1)N1CCN(Cc2ccco2)CC1	0	-21	-16	3	.	.
Cc1ccc(NC(=O)CSC2=NC(=O)C(Cc3ccccc3)C(=O)N2)cc1 (stereo unspecified)	0	-7	17	11*	0	-9
CCOC(=O)c1ccccc1NC(=O)CN(c1ccccc1F)S(C)(=O)=O	0	-15	4	5.0*	0	3
O=S(=O)(NCC(c1ccco1)S(=O)(=O)c1ccc(F)cc1)c1cccs1 (stereo unspecified)	0	-5	3	11*	0	-4
Cc1ccsc1CN1CCc2nnc(CNC(=O)COc3ccccc3)n2CC1	0	-7	-1	1	.	.
O=C(NC1CCCC1)C(c1ccncc1)N(C(=O)NCc1cccs1)c1ccncc1 (stereo unspecified)	0	-11	-12	10*	0	2
CC1CCN(S(=O)(=O)c2ccc(NC(=O)COc3ccccc3Cl)cc2)CC1	0	-6	6	0	.	.
CN1CCN(C(=O)c2ccc(-c3nc(NCc4cccc(C(F)(F)F)c4)c4ncn(Cc5ccc(C(F)(F)F)cc5)c4n3)cc2)CC1	0	-4	0	11*	1	-7
CCNc1cc(Nc2ccccc2OC)c([N+](=O)[O-])c2nonc12	0	1	2	-1	.	.
Cc1nonc1CC(=O)N1CCCC(CCC(=O)N(C)CCc2ccccn2)C1 (stereo unspecified)	0	10	12	7.7*	0	-3
CC(c1ccccc1)N1CC(C(=O)N2CCN(c3ccc(F)cc3)CC2)CC1=O (stereo unspecified)	0	4	2	5.2*	-1	-17
Cc1noc(C)c1C(=O)Nc1ccc(-c2cn3c4c(nnc3n2)CCCC4)cc1	-1	4	-17	-1	.	.
Cc1nnc(SCCCn2c(N3CCOCC3)nc3c2c(=O)[nH]c(=O)n3C)s1	0	-8	-17	6.9*	0	1
CCOC(=O)N1CCN(S(=O)(=O)c2cc(C(=O)O)ccc2F)CC1	0	1	-6	5.8*	0	13
CCN(CC)C1CCN(C(=O)CCc2nnc(-c3ccccc3)o2)C1 (stereo unspecified)	0	10	1	0	.	.
COc1cccc(OC)c1C(=O)NCc1nc(-c2ccc(Cl)cc2)no1	0	1	8	8.0*	0	-9
Cc1cc2[nH]c(=O)c(=O)[nH]c2cc1S(=O)(=O)NC1CCC(C)CC1 (stereo unspecified)	0	2	-6	7.4*	1	3
CCOC(=O)c1c(N)sc(C)c1-c1cccc(Cl)c1	0	2	2	0	.	.

High-throughput results deposited in PubChem BioAssay by The Scripps Research Institute Molecular Screening Center.
